{
  "source": "the supplement of paper PMC4022240",
  "test_in_all_cases": "peptide microarray binding signal (635 nm), min-max normalized on array (fraction of array maximum); higher = stronger binding",
  "key": {"[1]": {"biological_target": "T1, HaloTag-ATRX ADD domain (163-292)", "T1 chain": "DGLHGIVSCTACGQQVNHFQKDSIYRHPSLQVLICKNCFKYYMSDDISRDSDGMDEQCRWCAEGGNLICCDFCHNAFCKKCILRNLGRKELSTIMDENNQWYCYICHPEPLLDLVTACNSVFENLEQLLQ", "method_in_brief": "(§1)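 Within each library, mean intensities of triplicate spots were min-max scaled to give the binding signal. The spots were histone 13-mer peptide–cellulose conjugates on nitrocellulose with a Cy3 tracer, blocked overnight at 4°C. They were then probed for 1 h at 4°C using biotin-labelled HaloTag reader fusions (10 nM to 1 μM) with streptavidin-Alexa Fluor 647 or rabbit histone antibodies (1:10,000 to 1:2,000) with anti-rabbit Alexa 647, and scanned at 635 nm for signal and 532 nm for misprints on an Axon GenePix 4000B.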"}, "[2]": {"biological_target": "HaloTag-ING2 PHD (mouse Ing2 200-280)", "method_in_brief": "as §1"}, "[3]": {"biological_target": "anti-H3K4me3 antibody ab8580", "method_in_brief": "as §1"}, "[4]": {"biological_target": "anti-H3K9me3 antibody ab8898", "method_in_brief": "as §1"}, "[5]": {"details": "peptide region: H3 73-85, binder concentration: 1:2,000 dilution"}, "[6]": {"details": "peptide region: H3 73-85, binder concentration: 1:10,000 dilution"}, "[7]": {"details": "peptide region: H3 73-85, peptide modifications: H3K79me2 H3T80ph, binder concentration: 1:2,000 dilution"}, "[8]": {"details": "peptide region: H3 73-85, peptide modifications: H3K79me2 H3T80ph, binder concentration: 1:10,000 dilution"}, "[9]": {"details": "peptide region: H3 50-62, peptide modifications: H3K56me1 H3S57ph, binder concentration: 1:2,000 dilution"}, "[10]": {"details": "peptide region: H3 50-62, peptide modifications: H3K56me1 H3S57ph, binder concentration: 1:10,000 dilution"}, "[11]": {"details": "peptide region: H3 50-62, peptide modifications: H3K56me2, binder concentration: 1:2,000 dilution"}, "[12]": {"details": "peptide region: H3 50-62, peptide modifications: H3K56me2, binder concentration: 1:10,000 dilution"}, "[13]": {"details": "peptide region: H3 73-85, peptide modifications: H3K79me1 H3T80ph, binder concentration: 1:2,000 dilution"}, "[14]": {"details": "peptide region: H3 73-85, peptide modifications: H3K79me1 H3T80ph, binder concentration: 1:10,000 dilution"}},
  "note": "± gives the standard deviation.",
  "data": [
    {"binder": "EIAQDFKTDLRFQ", "note": "[H3 73-85 E I A Q D F K T D L R F Q]", "values": [
      {"measurement": "peptide microarray binding signal", "setting": "[1]; peptide region: H3 73-85, binder concentration: 50 nM", "value": "0.0048 ± 0.00013"},
      {"measurement": "peptide microarray binding signal", "setting": "[1]; peptide region: H3 73-85, binder concentration: 500 nM", "value": "0.0155 ± 0.00056"},
      {"measurement": "peptide microarray binding signal", "setting": "[2]; peptide region: H3 73-85, binder concentration: 10 nM", "value": "0.008 ± 0.00096"},
      {"measurement": "peptide microarray binding signal", "setting": "[2]; peptide region: H3 73-85, binder concentration: 100 nM", "value": "0.00248 ± 6.3e-05"},
      {"measurement": "peptide microarray binding signal", "setting": "[3]; [5]", "value": "0.000264 ± 5.6e-06"},
      {"measurement": "peptide microarray binding signal", "setting": "[3]; [6]", "value": "0.00228 ± 0.0003"},
      {"measurement": "peptide microarray binding signal", "setting": "[4]; [5]", "value": "0.00308 ± 0.00021"},
      {"measurement": "peptide microarray binding signal", "setting": "[4]; [6]", "value": "0.00236 ± 6.4e-05"}
    ]},
    {"binder": "EIAQDFKTDLRFQ", "note": "[H3 73-85 E I A Q D F Kme2 Tph D L R F Q]", "values": [
      {"measurement": "peptide microarray binding signal", "setting": "[1]; peptide region: H3 73-85, peptide modifications: H3K79me2 H3T80ph, binder concentration: 50 nM", "value": "0.00103 ± 3.4e-05"},
      {"measurement": "peptide microarray binding signal", "setting": "[1]; peptide region: H3 73-85, peptide modifications: H3K79me2 H3T80ph, binder concentration: 500 nM", "value": "0.000714 ± 1.2e-05"},
      {"measurement": "peptide microarray binding signal", "setting": "[2]; peptide region: H3 73-85, peptide modifications: H3K79me2 H3T80ph, binder concentration: 10 nM", "value": "0.002089 ± 1.2e-05"},
      {"measurement": "peptide microarray binding signal", "setting": "[2]; peptide region: H3 73-85, peptide modifications: H3K79me2 H3T80ph, binder concentration: 100 nM", "value": "0.000992 ± 1.1e-05"},
      {"measurement": "peptide microarray binding signal", "setting": "[3]; [7]", "value": "0.000283 ± 5.1e-06"},
      {"measurement": "peptide microarray binding signal", "setting": "[3]; [8]", "value": "0.000799 ± 5.8e-05"},
      {"measurement": "peptide microarray binding signal", "setting": "[4]; [7]", "value": "0.000438 ± 1.8e-05"},
      {"measurement": "peptide microarray binding signal", "setting": "[4]; [8]", "value": 0.000634}
    ]},
    {"binder": "EIRRYQKSTELLI", "note": "[H3 50-62 E I R R Y Q Kme Sph T E L L I]", "values": [
      {"measurement": "peptide microarray binding signal", "setting": "[1]; peptide region: H3 50-62, peptide modifications: H3K56me1 H3S57ph, binder concentration: 50 nM", "value": "0.00125 ± 3.7e-05"},
      {"measurement": "peptide microarray binding signal", "setting": "[1]; peptide region: H3 50-62, peptide modifications: H3K56me1 H3S57ph, binder concentration: 500 nM", "value": "0.00143 ± 2.3e-05"},
      {"measurement": "peptide microarray binding signal", "setting": "[2]; peptide region: H3 50-62, peptide modifications: H3K56me1 H3S57ph, binder concentration: 10 nM", "value": "0.00209 ± 2.4e-05"},
      {"measurement": "peptide microarray binding signal", "setting": "[2]; peptide region: H3 50-62, peptide modifications: H3K56me1 H3S57ph, binder concentration: 100 nM", "value": "0.00085 ± 2.5e-05"},
      {"measurement": "peptide microarray binding signal", "setting": "[3]; [9]", "value": "0.000264 ± 7.4e-06"},
      {"measurement": "peptide microarray binding signal", "setting": "[3]; [10]", "value": "0.000342 ± 3.8e-06"},
      {"measurement": "peptide microarray binding signal", "setting": "[4]; [9]", "value": "0.000861 ± 8.7e-05"},
      {"measurement": "peptide microarray binding signal", "setting": "[4]; [10]", "value": "0.000519 ± 5.6e-06"}
    ]},
    {"binder": "EIRRYQKSTELLI", "note": "[H3 50-62 E I R R Y Q Kme2 S T E L L I]", "values": [
      {"measurement": "peptide microarray binding signal", "setting": "[1]; peptide region: H3 50-62, peptide modifications: H3K56me2, binder concentration: 50 nM", "value": "0.01 ± 0.00043"},
      {"measurement": "peptide microarray binding signal", "setting": "[1]; peptide region: H3 50-62, peptide modifications: H3K56me2, binder concentration: 500 nM", "value": "0.0165 ± 0.0014"},
      {"measurement": "peptide microarray binding signal", "setting": "[2]; peptide region: H3 50-62, peptide modifications: H3K56me2, binder concentration: 10 nM", "value": "0.0135 ± 0.0033"},
      {"measurement": "peptide microarray binding signal", "setting": "[2]; peptide region: H3 50-62, peptide modifications: H3K56me2, binder concentration: 100 nM", "value": "0.00624 ± 0.00068"},
      {"measurement": "peptide microarray binding signal", "setting": "[3]; [11]", "value": "0.000868 ± 0.00013"},
      {"measurement": "peptide microarray binding signal", "setting": "[3]; [12]", "value": "0.00171 ± 8.6e-05"},
      {"measurement": "peptide microarray binding signal", "setting": "[4]; [11]", "value": "0.00953 ± 0.00056"},
      {"measurement": "peptide microarray binding signal", "setting": "[4]; [12]", "value": "0.00323 ± 0.0002"}
    ]},
    {"binder": "EIAQDFKTDLRFQ", "note": "[H3 73-85 E I A Q D F Kme Tph D L R F Q]", "values": [
      {"measurement": "peptide microarray binding signal", "setting": "[1]; peptide region: H3 73-85, peptide modifications: H3K79me1 H3T80ph, binder concentration: 50 nM", "value": "0.001034 ± 5.2e-06"},
      {"measurement": "peptide microarray binding signal", "setting": "[1]; peptide region: H3 73-85, peptide modifications: H3K79me1 H3T80ph, binder concentration: 500 nM", "value": "0.00181 ± 3.2e-05"},
      {"measurement": "peptide microarray binding signal", "setting": "[2]; peptide region: H3 73-85, peptide modifications: H3K79me1 H3T80ph, binder concentration: 10 nM", "value": "0.00281 ± 8.7e-05"},
      {"measurement": "peptide microarray binding signal", "setting": "[2]; peptide region: H3 73-85, peptide modifications: H3K79me1 H3T80ph, binder concentration: 100 nM", "value": "0.00135 ± 7.3e-05"},
      {"measurement": "peptide microarray binding signal", "setting": "[3]; [13]", "value": 0.000283},
      {"measurement": "peptide microarray binding signal", "setting": "[3]; [14]", "value": "0.000342 ± 3.8e-06"},
      {"measurement": "peptide microarray binding signal", "setting": "[4]; [13]", "value": "0.000921 ± 0.00013"},
      {"measurement": "peptide microarray binding signal", "setting": "[4]; [14]", "value": 0.000634}
    ]}
  ]
}
